Screening results as filed in PubChem BioAssay.
Six1-Eya2 blk: inhibitors of human Six1/Eya2 interaction; Q15475+O00167; AlphaScreen GST-Six1/His-Eya2 binding, biochemical; hits give low values; activity change, % (concentration not given with the values); 0.56% of 360,000 active; in the data active = activity change below about -65%; inconclusive = mostly about -30% to -63%; note: % is set by controls: 0 for no effect and ±100 for the full control effect
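Six1/Eya2 binding was read as AlphaScreen signal after compounds were pinned into GST-Six1 plus His-tagged Eya2 (5X stock 250/500 nM) in pH 8.0 Tris/NaCl/TCEP buffer, beads added, then incubated 1 h, 37 C, dark.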
CtBP-E1A inh: blocks the CtBP interaction with E1A; AlphaScreen GST-E1A/His-CtBP binding, 1536-well; hits give low values; 0.49% of 340,000 active; activity change, % (concentration not given with the values); in the data active = activity change below about -65%; inconclusive = mostly about -30% to -63%; note: % is set by controls: 0 for no effect and ±100 for the full control effect
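AlphaScreen with 125 nM GST-E1A and 125 nM His-CtBP (5X stocks) in Tris pH 8.0, 300 mM NaCl, BSA, Tween 20, TCEP. Compounds preincubated 2 h at 37 deg C, then glutathione donor/nickel acceptor beads added for 1 h at 37 deg C in dark.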
Eya2 inh: blocks the phosphatase activity of human Eya2. Potency, µM (series often up to 76.9 µM), inactives show top-dose activity, negative = inhibition, most hits filed as inhibitors. AID 488837. recombinant Eya2, OMFP fluorescence dephosphorylation (OMFP is methylfluorescein phosphate). 0.006% of 330,000 active. O00167; note: potency is the fitted concentration of half-maximal effect; % is set by controls: 0 for no effect and ±100 for the full control effect
Target sequence (O00167 whole entry, looked up): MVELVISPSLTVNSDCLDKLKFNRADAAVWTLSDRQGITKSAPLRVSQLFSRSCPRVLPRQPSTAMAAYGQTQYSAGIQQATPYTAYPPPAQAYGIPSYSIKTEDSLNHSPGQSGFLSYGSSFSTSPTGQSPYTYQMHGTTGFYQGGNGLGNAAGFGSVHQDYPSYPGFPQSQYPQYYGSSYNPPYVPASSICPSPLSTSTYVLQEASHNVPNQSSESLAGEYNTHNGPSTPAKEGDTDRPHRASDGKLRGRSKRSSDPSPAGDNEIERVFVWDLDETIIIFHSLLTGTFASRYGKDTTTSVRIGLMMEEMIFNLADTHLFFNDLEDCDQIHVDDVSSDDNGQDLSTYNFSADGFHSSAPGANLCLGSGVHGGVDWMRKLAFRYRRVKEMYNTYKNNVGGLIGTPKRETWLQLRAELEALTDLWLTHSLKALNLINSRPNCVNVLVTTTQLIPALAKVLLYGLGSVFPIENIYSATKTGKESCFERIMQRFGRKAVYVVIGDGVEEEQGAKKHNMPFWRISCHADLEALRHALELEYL
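Eya2 protein (added as 0.2 uM solution) was preincubated with compound for 10 min at ambient temperature in 50 mM HEPES pH 7.5, 50 mM NaCl, 5 uM MgCl2, 0.05% BSA, 1 mM DTT. OMFP (added at 50 uM) then reacted 10 min; fluorescence read at 485/525 nm.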
MBNL1-CUG inh: MBNL1-poly(CUG) RNA binding inhibition; Q9NR56; TR-FRET MBNL1-His/biotin-(CUG)12 binding, 665/545 ratio; Potency, µM (doses to about 57.5 µM), for inactives: top-dose activity change, negative = inhibition, usual class: inhibitors; 0.036% of 280,000 active; AID 2675; active = well fitted inhibition curve with a large enough effect in the signal ratio, with a control signal flat, not every such curve was filed as active; inconclusive = small, poorly fitted or top-dose-only effect, or effect the other way, or a change in a side signal; inactive = no such curve, though single readings can be large or run the other way; the % refers to the signal ratio; note: potency is the fitted concentration of half-maximal effect; % is set by controls: 0 for no effect and ±100 for the full control effect
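His-tagged MBNL1 binding to biotinylated (CUG)12 RNA was measured by TR-FRET using terbium anti-His antibody (0.055 ng/ul final) and streptavidin-XL665 (5 nM final). Compounds were titrated 92 nM to 58 uM; 60 min at room temperature.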
L3MBTL1 inh: L3MBTL1 (human) inhibition. Q9Y468. AlphaScreen L3MBTL1–H3K9me1 peptide binding. Potency, µM (titrated, usually from 57.1 µM), without a hit: at the top dose activity, negative = inhibition, actives largely listed as inhibitors. 0.66% of 230,000 active. AID 485360; note: potency is the fitted concentration of half-maximal effect; % is set by controls: 0 for no effect and ±100 for the full control effect; nearly all actives have a fitted effect of over 60% in size
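AlphaScreen proximity signal between nickel-chelate acceptor and streptavidin donor beads (final 10 ug/mL) reports binding of 50 nM L3MBTL1 to 75 nM biotin-H3 K9me1 peptide; complex incubated with compounds 30 min at room temperature; cefsulodin titration as control.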
CBFb-RUNX1 inh: inhibitors of human CBF-beta and RUNX1 interaction; 230,000 tested, under 10 active; Potency, µM (series often up to 59.8 µM), inactives show top-dose activity, negative = inhibition, actives largely listed as inhibitors; AID 1477; Q01196+Q13951; AlphaScreen CBFb-His/RUNX1-biotin binding, biochemical; note: % of control where 0% means no effect
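CBF-beta (His) and RUNX1 (biotin), 30 nM each; 20 min preassociation; + compound, 15 min; + beads 50 ng each (Ni, streptavidin), 90 min; RT; AlphaScreen read.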
Starred values were filed as active, the others as inactive; u = inconclusive; x = no result shown; [ ] = dose if it differs, or a comment. Shown are actives, neighbours in structure and some others; about 0.89% of the full set was active somewhere. Unless noted, calls come from the whole dose curve; as a rule, active = well fitted curve in the direction sought with a large enough effect; inconclusive = small, poorly fitted or top-dose-only effect, or another doubt; inactive = no such curve, though single readings can be large; an effect the other way counts as inactive or inconclusive.

SMILES	Six1-Eya2 blk	CtBP-E1A inh	Eya2 inh	MBNL1-CUG inh	L3MBTL1 inh	CBFb-RUNX1 inh
CC(=O)c1ccc(OC(=O)CCc2ccccc2)cc1	-79.5*	u	-8.3%	-3.4%	15.6%	x
O=S(=O)(NCc1nnnn1-c1ccc(F)cc1)c1ccc(F)cc1	5.6	0.5	x	x	x	x
O=c1[nH]c(Nc2ccccc2Cl)cc2ccccc12	5.0	5.1	x	x	x	x
COc1cc2c(cc1OC)-c1cc(Nc3ccccc3)nc(=O)n1CC2	-76.0*	1.5	-13.6%	-5.8%	x	3.9%
CCCCCCN1C=C/C(=C\C=C(C#N)C#N)c2ccccc21	u	u	5.8%	u	-15.9%	u
CC(=NNC(=S)Nc1ccccc1Cl)c1ccccn1	-90.1*	-66.1*	x	x	x	x
O=C(Oc1cccc2cccnc12)c1ccco1	u	u	-4.0%	0.8%	-9.4%	u
CCCCCCCCCCCCCCCCCCOC[C@H](COP(=O)([O-])OCC[N+](C)(C)C)OC	x	x	25.1µM*	x	x	u
CC(C)CSc1oc(-c2ccco2)nc1S(=O)(=O)c1ccccc1	1.2	3.3	-9.0%	7.9%	-5.0%	3.1%
Cc1cccc2cc3c(N)c(C#N)sc3nc12	7.5	-2.8	-10.8%	u	28.7%	24.5%
COc1cc2c(cc1OC)-c1cc(Nc3ccccc3Br)nc(=O)n1CC2	u	u	15.4%	0.9%	x	x
CCN(CC)c1ccc(/C=N/N2CCN(Cc3ccccc3)CC2)c(O)c1	-74.8*	u	3.5%	x	-3.3%	-9.5%
O=C(N/N=C/c1cc(Cl)cc([N+](=O)[O-])c1O)c1ccccc1NS(=O)(=O)c1cccs1	-77.0*	-0.8	-3.4%	-8.4%	-0.5%	u
O=C(CN1CC(=O)Oc2ccccc21)OCC(=O)c1ccc(F)cc1	-75.2*	u	9.3%	-1.3%	17.8µM*	u
O=C(NNS(=O)(=O)c1ccc(F)cc1)c1ccccc1	11.7	-17.5	2.6%	-5.3%	4.0%	x
O=C(/C=C\c1ccccc1)NCC(=O)N/N=C/c1ccc(O)cc1O	-74.6*	-96.5*	3.1%	u	x	x
O=C(N/N=C/c1cccc2nccnc12)c1ccccc1O	-89.4*	-75.6*	6.2%	x	u	x
CCCCNC(=S)Nc1ccc2[nH]c(=O)[nH]c2c1	5.7	-66.9*	2.9%	-5.1%	-14.0%	-5.2%
O=C1C(NS(=O)(=O)c2cccs2)=C(N2CCN(c3cccc(C(F)(F)F)c3)CC2)C(=O)c2ccccc21	-68.1*	-79.7*	9.0%	u	x	u
Nc1ccc(N(CCO)CCO)cc1	20.1	-11.7	-12.9%	u	12.6µM*	x
O=C1/C(=C\c2ccco2)CCC/C1=C\c1ccco1	-28.5	-0.9	6.1%	x	3.55µM*	-10.0%
Cc1cc(C)cc(N(CCC#N)C(=O)COC(=O)c2ccc(OCc3c(C)noc3C)cc2)c1	-9.7	2.8	-22.3%	x	5.8%	x
O=C(NNC(=O)c1cccs1)c1ccccn1	-74.5*	u	x	x	x	x
Cc1cc(C)c2c(n1)sc1c(O)cc(=O)[nH]c12	-71.0*	-15.0	8.4%	9.6%	u	-6.5%
CC(=O)c1ccccc1NS(=O)(=O)c1cccc2nonc12	-8.3	2.4	8.0%	8.2%	x	x
O=C(Oc1ccc(Cl)c2cccnc12)c1ccco1	-87.6*	-83.0*	5.0%	12.7%	x	-23.6%
CC(C1SC(=S)NC1=O)C1SC(=S)NC1=O (stereo not drawn)	-83.3*	-72.8*	x	x	x	x
